Compound activity from PubChem.
GSTO1 counter: GSTO1 inhibition, counter-screen for RBBP9 inhibitors | recombinant GSTO1, activity-based probe fluorescence polarization | inhibition, % at 5.96 µM | 300,000 compounds, 1.1% hits | P78417;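 active means inhibition above the campaign mean inhibition plus 3 SD, cut at about 35% in these data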
PME-1 inh: PME-1 (human) inhibition; inhibition, % at 5.9 µM; Q9Y570; 320,000 compounds, 0.53% hits; recombinant PME-1, FP-Rh probe fluorescence polarization;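 active means inhibition above the campaign mean of all compounds plus 3 SD, cut at about 26% in these data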;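 further: competitive labeling of PME-1 active site by serine hydrolase directed probe; inhibitors block probe labeling so polarization falls and inhibition rises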
Target sequence (Q9Y570 whole entry, looked up): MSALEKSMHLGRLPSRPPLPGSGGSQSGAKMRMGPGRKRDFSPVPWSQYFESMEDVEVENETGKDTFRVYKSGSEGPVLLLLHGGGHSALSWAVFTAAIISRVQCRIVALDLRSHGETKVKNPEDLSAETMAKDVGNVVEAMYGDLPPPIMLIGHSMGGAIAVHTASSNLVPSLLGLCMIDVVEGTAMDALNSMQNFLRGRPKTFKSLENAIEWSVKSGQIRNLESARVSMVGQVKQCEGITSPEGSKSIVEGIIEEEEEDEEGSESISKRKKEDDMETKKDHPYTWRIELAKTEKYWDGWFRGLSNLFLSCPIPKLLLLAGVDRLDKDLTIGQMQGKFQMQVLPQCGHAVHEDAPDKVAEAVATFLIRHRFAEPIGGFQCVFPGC
pPAFAH FP inh: pPAFAH (human) enzyme inhibition; Q13093; recombinant pPAFAH, FP-rhodamine probe fluorescence polarization; inhibition, % at 3.39 µM; 330,000 compounds, 1.5% hits;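 active means inhibition above the mean inhibition across the screen plus 3 SD, cut at about 25% in these data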;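 further: inhibitors block binding of the rhodamine activity-based probe so polarization drops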
Fam108B counter: blocks mouse Fam108B hydrolase in RBBP9 counter-screen. inhibition, % at 9.51 µM. recombinant Fam108B, FP-Rh probe fluorescence polarization. 300,000 compounds, 0.33% hits;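 active means inhibition above the screen mean inhibition plus 3 SD, computed separately per campaign, cut at about 18% in these data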;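 further: inhibitors lower polarization as less probe binds the enzyme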
PAD4 inh: inhibitors of human PAD4; Q9UM07; recombinant PAD4, RCA probe fluorescence polarization; inhibition, % at 6.36 µM; 330,000 compounds, 0.41% hits;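 active means percent inhibition above a cutoff equal to the mean of all tested compounds plus 3 SD, cut at about 15% in these data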
Large screens that a line does not name were inactive. Sampled rows, rich in hits. Any-hit rate of the full collection: about 2.3%.

N#CC1=C(N)C(C#N)(C#N)C(c2ccncc2)C2CN(C(=O)OCc3ccccc3)CC=C12 (centres undefined)	PME-1 inh 31
CC1=C(C#N)c2nc(N)c(C#N)c(C)c2/C1=C\c1ccc(OCC(=O)O)c(Cl)c1	pPAFAH FP inh 32
CS(=O)(=O)Nc1ccccc1C(=O)Nc1cc(Cl)cc(Cl)c1	pPAFAH FP inh 28
OCCNCc1ccc(OCc2ccc(Cl)cc2Cl)cc1	none
COc1cccc(C(=O)OCC(=O)NC23CC4CC(CC(C4)C2)C3)c1	pPAFAH FP inh 27 (no result: GSTO1 counter, PME-1 inh, Fam108B counter)
CCN1C(=O)/C(=C2/Sc3ccccc3N2CC)S/C1=N\c1ncn[nH]1	PME-1 inh 34
Cc1cccc(C2=NN(c3ccc(Br)cc3)[C@@H](C(=O)N3CCOC3=O)[C@@H]2c2ccccc2)c1	pPAFAH FP inh 29 (no result: GSTO1 counter, PME-1 inh, Fam108B counter)
Cc1ccc(S(=O)(=O)Nc2ccc(NC(=O)CN3CCCCC3)c(Cl)c2)cc1	pPAFAH FP inh 26.2
COc1cc(OC)c(C(=O)N/N=C/c2ccoc2)cc1OC	none
Cn1c(=NC(=O)c2ccco2)sc2ccccc21	GSTO1 counter 36
CCCOc1ccc(S(=O)(=O)Nc2ccccn2)c2ccccc12	none
CCOc1ccc(NC(=S)NC(=O)/C=C/c2ccc(OC)c(OC)c2)c([N+](=O)[O-])c1	none
CC(=O)Oc1c(I)cc(I)cc1C(=O)Nc1ccc(Cl)cc1	PME-1 inh 61, pPAFAH FP inh 25
COC(=O)c1ccccc1C(=O)c1ccc2c(c1)NC(=O)CO2	PME-1 inh 39
CN(Cc1ccccc1)S(=O)(=O)c1ccc2c(c1)CCC(=O)N2	none
CN1CC=C2C(C#N)=C(N)C(C#N)(C#N)[C@H](c3cccc(Cl)c3)C2C1 (some centres undefined)	none
Nc1c(/C=C2/C=CC(=O)C(O)=C2)c(=O)nc2sc(CC(=O)N3CCCCC3)nn12	GSTO1 counter 41, pPAFAH FP inh 32
Cn1c(SCC(=O)c2ccc(-c3ccccc3)cc2)nnc1-c1ccco1	pPAFAH FP inh 30
O=c1cc(CSc2nc(NCc3ccccc3)c3ccccc3n2)nc2ccc(Cl)cn12	GSTO1 counter 42
CCOc1ccccc1NC(=O)CC1Nc2cc(C)c(C)cc2NC1=O (centres undefined)	PME-1 inh 35
CCCCn1c(NC(=O)c2ccc(F)cc2)c(C#N)c2nc3ccccc3nc21	GSTO1 counter 67.3, Fam108B counter 55.7, PAD4 inh 69.7
Cc1sc(NC(=O)CSc2ncn(-c3ccccc3)n2)nc1-c1ccccc1	none
Cc1ccc(Nc2nc(-c3c(C)nc4ccccn34)cs2)cc1	pPAFAH FP inh 28
O=C(COC(=O)c1ccc2ccccc2n1)Nc1ncc(C(F)(F)F)cc1Cl	pPAFAH FP inh 26
CCC(OC(=O)c1nsc(Cl)c1Cl)C(=O)NCc1cccs1 (centres undefined)	pPAFAH FP inh 28
Cc1ccc(OCC(=O)Nc2c(C)ccc3nsnc23)cc1	none
CC[C@]12c3[nH]c4ccc(OC)cc4c3CCN1C(=O)C(CC(=O)NCc1ccc(OC)c(OC)c1)C[C@@H]2C(=O)N1CCN(C(=O)C2CC2)CC1 (some centres undefined)	none (no result: GSTO1 counter, PME-1 inh, Fam108B counter)
O=C(Oc1c(-c2ccccc2)c(=O)n2c3c(cccc13)CC2)c1ccc(F)cc1	none
CCOC(=O)C1=C(C)N(C)C(=O)NC1c1cc2c(cc1[N+](=O)[O-])OCO2 (centres undefined)	none
O=C(O)c1ccc(CNC(=O)C23CC4CC(CC(C4)C2)C3)cc1	none
Cc1ccccc1NS(=O)(=O)c1ccc2[nH]c(=O)[nH]c2c1	none
Cc1cccc(C(=O)NC(=S)NNC(=O)c2ccccc2Cl)c1	none
CCCCn1c(N)c(N(CC(C)C)C(=O)CC2CCCCC2)c(=O)[nH]c1=O	none
CCOc1ccccc1NS(=O)(=O)c1ccc2c(c1)n(C)c(=O)c(=O)n2C	none
O=C(CSc1nnc(-c2ccco2)o1)c1ccccc1	none
CCc1cccc(NS(=O)(=O)c2ccc3c(c2)NC(=O)CO3)c1	GSTO1 counter 37
NC(=O)CSc1nc2scc(-c3ccco3)c2c(=O)n1-c1ccccc1	pPAFAH FP inh 28
COc1ccc(NC(=O)CN2CCN(S(=O)(=O)c3ccc(Cl)cc3)CC2)cc1Cl	none
Cc1ccc(NC(=O)C2CCCN(S(=O)(=O)c3c(C)noc3C)C2)c(Br)c1 (centres undefined)	none
COC(=O)C1=C(C)NC2=C(C(=O)c3ccccc32)C1c1cccc(OC)c1 (centres undefined)	none
CC(C)CC(OC(=O)c1nsc(Cl)c1Cl)C(=O)NCc1cccs1 (centres undefined)	none
Oc1ccc(/C=N/NC(=S)Nc2cccnc2)cc1O	pPAFAH FP inh 33
O=C1N/C(=N\c2ccccn2)SC1Cc1ccccc1Cl (centres undefined)	none
COc1ccc(Nc2nc3ccccc3nc2NS(=O)(=O)c2cccs2)cc1	pPAFAH FP inh 27.1
Nc1[nH]n(-c2ccccc2)c(=O)c1N=Nc1ccc2c(c1)OCCO2	PME-1 inh 42.6
